Values without a mark were called inactive. Results filed as inconclusive are left out. The source made the active and inactive calls. Unless noted, calls follow the shape of the full dose curve.

Assay [1] can be described thus: Nuclear factor erythroid 2-related factor 2/antioxidant responsive element (Nrf2/ARE) small molecule agonists: qHTS cell viability counter screen in human keratinocytes (AID 1919968; active = well fitted curve in the direction sought with a large enough effect in the repeat runs; an effect the other way counts as inactive or inconclusive; also: nearly all actives have a fitted effect of over 55% in size; also: potency is read from the fitted curve at half-maximal effect). In outline:
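Cells of the KeratinoSens line were plated at 1,500 per well and left for 5 h before compound transfer from DMSO stocks. After a 23 h incubation (37 C, 5% CO2), CellTiter-Fluor was added. Signal was taken as fluorescence intensity 1 h later.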

Assay [2] deals with Gonadotropin-releasing hormone receptor (Homo sapiens) (UniProt P30968). In words: Human gonadotropin-releasing hormone receptor (GnRHR) small molecule agonists, calcium flux assay in GnRHR-HEK293 cells (AID 1920063). Also: nearly all actives have a fitted effect of over 35% in size. The gist of the method: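 Compounds dissolved in DMSO are pin-transferred onto dye-loaded GnRHR-HEK293 cells, which were seeded 18 h before at 37 C/5% CO2. Calcium signal is read as fluorescence intensity at 1 s intervals for 3 min.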
For orientation: Calcium flux is commonly read through the fluorescence of an indicator in the cells.

Assay [3] deals with KiSS-1 receptor (Homo sapiens) (UniProt Q969F8). In words: Human kisspeptin (KISS1R) small molecule agonists, calcium flux assay in KISS1R-HEK293 cells (AID 1920064; active = well fitted curve in the direction sought with a large enough effect in the repeat runs; an effect the other way counts as inactive or inconclusive; also: potency is read from the fitted curve at half-maximal effect). In outline: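 Cell line: HEK293, stable human KISS1R. Dye loading 1 h at 37 C after 18 h culture. Read: kinetic fluorescence, 480/540 nm, 3 min at 1 s intervals.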
The nature of assay [4]: G protein-coupled receptor (GPCR) small molecule agonists, calcium flux assay: HEK293 wild type cell line counter screen (AID 1920065). The gist of the method: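 Tox21 10K compounds, 15 concentrations each in triplicate, pin-transferred in DMSO onto dye-loaded cells; kinetic read at 480/540 nm for 3 min, 1 s intervals.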
A short description of assay [5]: p53 small molecule agonists, cell-based qHTS assay with human liver microsomes (AID 1963577). The gist of the method: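 p53RE-bla reporter cells were pre-incubated 5 h at 37 C, then treated with compounds plus human liver microsomes (0.5 mg/mL final) and NADPH (0.5 mg/mL final) for 16 h at 37 C. Beta-lactamase activity was read by LiveBLAzer fluorescence after 2 h at room temperature.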
On the technique in general: Quantitative high-throughput screening tests each substance at several concentrations.

Assay [6] is described as follows: p53 small molecule agonists, cell-based qHTS assay with rat liver microsomes (AID 1963578). Also: potency is read from the fitted curve at half-maximal effect. In outline:
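p53RE-bla cells were exposed to compounds together with rat liver microsomes (0.5 mg/mL final) and NADPH (0.5 mg/mL final) for 16 h at 37 C, then read by LiveBLAzer beta-lactamase fluorescence after 2 h at room temperature.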

The nature of assay [7]: p53 small molecule agonists, cell-based qHTS assay with human liver microsomes: qHTS cell viability counter screen (AID 1963579). Also: nearly all actives have a fitted effect of over 45% in size. Also: potency is read from the fitted curve at half-maximal effect. The gist of the method: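 p53RE-bla cells (4,000/well) were pre-incubated 5 h at 37 C, then given compounds in DMSO plus human liver microsomes (0.5 mg/mL final) and NADPH (0.5 mg/mL final) for 16 h at 37 C. Viability was read by CellTiter-Glo luminescence.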

Assay [8] in a line: p53 small molecule agonists, cell-based qHTS assay: qHTS cell viability counter screen (AID 1963581). Also: nearly all actives have a fitted effect of over 45% in size. Also: potency is read from the fitted curve at half-maximal effect. The gist of the method:
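ATP content measured by luminescence in HCT-116 p53RE-bla cells treated 16 h at 37 C, same wells as the reporter screen.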

The target of assay [9] is 5-hydroxytryptamine receptor 2A (Homo sapiens) (UniProt P28223). In words: 5-hydroxytryptamine receptor 2A (HTR2A) small molecule antagonists, cell-based qHTS assay (AID 1963586). Also: nearly all actives have a fitted effect of over 45% in size. In outline: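 CHO cells stably expressing human HTR2A were plated for 18 h at 37 C, then loaded with calcium dye for 1 h. Compounds were preincubated 5 min at room temperature before DOI (4 nM solution) was added. Kinetic fluorescence was read for 3 min.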

For assay [10] the target is unchanged. In words: 5-hydroxytryptamine receptor 2A (HTR2A) small molecule agonists, cell-based qHTS assay (AID 1963587). Also: nearly all actives have a fitted effect of over 30% in size. The gist of the method:
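HTR2A-CHO cells, plated 18 h at 37 C/5% CO2, dye-loaded 1 h at 37 C; compounds in DMSO added by pin tool (agonist mode). Intracellular calcium flux read as kinetic fluorescence on FDSS over 2 min at 1 s intervals.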

In assay [11] the target is Muscarinic acetylcholine receptor M1 (Homo sapiens) (UniProt P11229). In words: Cholinergic receptor muscarinic 1 (CHRM1) small molecule antagonists, cell-based qHTS assay (AID 1963588). Also: nearly all actives have a fitted effect of over 40% in size. The gist of the method:
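Compounds were tested at 15 concentrations in three independent runs. Dye-loaded CHRM1-CHO cells were exposed 5 min at room temperature before stimulation by acetylcholine added at 50nM. Intracellular calcium was read kinetically on FDSS for 3 min.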

Assay [12] shares this target. In words: Cholinergic receptor muscarinic 1 (CHRM1) small molecule agonists, cell-based qHTS assay (AID 1963589). Also: nearly all actives have a fitted effect of over 35% in size. In outline: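 Homogeneous fluorescence calcium flux, agonist mode. Human M1-expressing CHO cells; compound dosed at 15 concentrations, three independent runs; signal sampled every 1 sec.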
The target in assay [13] is Beta-2 adrenergic receptor (Homo sapiens) (UniProt P07550). In words: Adrenergic beta2 receptor (ADRB2) small molecule antagonists, cell-based qHTS assay (AID 1963592). Also: series mostly up to about 92 µM; nearly all actives have a fitted effect of over 50% in size. In outline:
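Assay format: CHO-ADRB2 cells, 18-20hr seeding at 37C/5% CO2, then compound plus 1nM isoproterenol agonist mix for 0.5hr RT. Homogeneous time-resolved fluorescence cAMP detection after 1hr, expressed as 665/615 nm ratio.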

Assay [14] deals with D(2) dopamine receptor (Homo sapiens) (UniProt P14416). In words: Dopamine D2 receptor (DRD2) small molecule agonists, cell-based qHTS assay (AID 1963594). Also: nearly all actives have a fitted effect of over 35% in size. The gist of the method:
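HEK293 cells stably expressing DRD2 were cultured 24 h at 37 C, then given Ro20-1724 (0.1 mM final) and compounds for 10 min at room temperature. NKH477 (200nM) was then added for 30 min. cAMP was read by HTRF.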

Assay [15] is described as follows: p53 small molecule agonists, cell-based qHTS assay with rat liver microsomes: qHTS cell viability counter screen (AID 1963580). Also: nearly all actives have a fitted effect of over 45% in size. In outline: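 Luminescent ATP readout (CellTiter-Glo, 30 min at room temperature) reports viability of p53RE-bla HCT-116 cells after 16 h at 37 C with test compounds under metabolic activation by rat liver microsomes and NADPH at 0.5 mg/mL final each.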

Assay [16] can be described thus: p53 small molecule agonists, cell-based qHTS assay (AID 1963582; active = well fitted activation curve with a large enough effect in the signal ratio in the repeat runs, not every such curve was filed as active; the % refers to the signal ratio). In outline: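 16 h compound exposure (37 C) of p53 response element–bla cells, preceded by 5 h recovery at 37 C/5% CO2; read-out via LiveBLAzer B/G FRET substrate, 2 h RT, fluorescence intensity.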
Assay [17] in a line: cAMP Responsive Elements (CRE) small molecule agonists, cell-based qHTS assay (AID 1963590). The gist of the method:
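HEK 293T cells stably bearing CRE-bla were plated at 2,000 cells per well and rested 18 h. Compounds, positive controls or DMSO were added for 3 h at 37 C. LiveBLAzer B/G substrate was then loaded for 2 h at room temperature.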

The nature of assay [18]: cAMP Responsive Elements (CRE) small molecule antagonists, cell-based qHTS assay (AID 1963591; active = well fitted inhibition curve with a large enough effect in the signal ratio in the repeat runs, not every such curve was filed as active; the % refers to the signal ratio). The gist of the method: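 First, CRE-bla HEK293T cells settled 18 h at 37 C. Next, compound and 0.25 uM final NKH477 were applied for 3 h. Last, LiveBLAzer B/G substrate was loaded for 2 h at room temperature.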
The target in assay [19] is D(2) dopamine receptor (Homo sapiens) (UniProt P14416). In words: Dopamine D2 receptor (DRD2) small molecule antagonists, cell-based qHTS assay (AID 1963595; active = well fitted inhibition curve with a large enough effect in the signal ratio in the repeat runs, with a control signal flat; the % refers to the signal ratio). In outline: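 DRD2-HEK293; 0.1 mM Ro20-1724; cpd 10 min RT; NKH477 200 nM + quinpirole 12 nM, 30 min RT; HTRF cAMP (cAMP-d2/anti-cAMP cryptate), 665/620 nm ratio after 1 h.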
D(2) dopamine receptor (Homo sapiens), sequence (P14416 whole entry, looked up): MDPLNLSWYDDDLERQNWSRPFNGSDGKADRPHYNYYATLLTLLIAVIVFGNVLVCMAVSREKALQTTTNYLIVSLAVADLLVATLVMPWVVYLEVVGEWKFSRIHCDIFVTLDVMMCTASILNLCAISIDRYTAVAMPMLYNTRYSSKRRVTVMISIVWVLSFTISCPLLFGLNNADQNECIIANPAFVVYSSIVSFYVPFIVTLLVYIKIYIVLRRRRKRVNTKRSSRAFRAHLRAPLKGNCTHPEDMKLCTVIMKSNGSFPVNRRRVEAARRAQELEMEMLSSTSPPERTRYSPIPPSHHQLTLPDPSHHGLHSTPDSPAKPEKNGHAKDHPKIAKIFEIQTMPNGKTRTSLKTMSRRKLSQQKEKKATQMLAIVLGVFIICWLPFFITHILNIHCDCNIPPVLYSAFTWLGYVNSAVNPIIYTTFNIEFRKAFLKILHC

KiSS-1 receptor (Homo sapiens), sequence (Q969F8 whole entry, looked up): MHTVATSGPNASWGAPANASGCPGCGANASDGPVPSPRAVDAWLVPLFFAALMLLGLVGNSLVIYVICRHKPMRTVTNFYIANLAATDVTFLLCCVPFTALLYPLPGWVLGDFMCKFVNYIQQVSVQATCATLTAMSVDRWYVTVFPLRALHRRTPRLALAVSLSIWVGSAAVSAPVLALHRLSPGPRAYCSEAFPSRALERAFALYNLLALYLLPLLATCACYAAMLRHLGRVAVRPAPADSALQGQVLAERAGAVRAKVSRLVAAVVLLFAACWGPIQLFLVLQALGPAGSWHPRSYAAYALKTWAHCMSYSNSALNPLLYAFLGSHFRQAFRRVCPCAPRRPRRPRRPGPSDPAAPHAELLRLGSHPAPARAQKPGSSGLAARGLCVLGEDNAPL
Beta-2 adrenergic receptor (Homo sapiens), sequence (P07550 whole entry, looked up): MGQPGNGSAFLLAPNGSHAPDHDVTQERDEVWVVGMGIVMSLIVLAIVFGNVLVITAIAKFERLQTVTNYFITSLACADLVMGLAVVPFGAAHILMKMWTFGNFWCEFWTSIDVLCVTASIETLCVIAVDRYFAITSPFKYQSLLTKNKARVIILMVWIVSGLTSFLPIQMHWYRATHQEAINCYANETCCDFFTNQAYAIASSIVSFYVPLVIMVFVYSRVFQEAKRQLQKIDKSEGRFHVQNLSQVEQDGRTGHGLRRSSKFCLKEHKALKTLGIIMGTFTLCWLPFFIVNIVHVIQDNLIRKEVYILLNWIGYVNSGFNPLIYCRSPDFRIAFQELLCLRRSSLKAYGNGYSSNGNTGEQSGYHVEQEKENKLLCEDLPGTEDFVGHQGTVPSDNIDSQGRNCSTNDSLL
Gonadotropin-releasing hormone receptor (Homo sapiens), sequence (P30968 whole entry, looked up): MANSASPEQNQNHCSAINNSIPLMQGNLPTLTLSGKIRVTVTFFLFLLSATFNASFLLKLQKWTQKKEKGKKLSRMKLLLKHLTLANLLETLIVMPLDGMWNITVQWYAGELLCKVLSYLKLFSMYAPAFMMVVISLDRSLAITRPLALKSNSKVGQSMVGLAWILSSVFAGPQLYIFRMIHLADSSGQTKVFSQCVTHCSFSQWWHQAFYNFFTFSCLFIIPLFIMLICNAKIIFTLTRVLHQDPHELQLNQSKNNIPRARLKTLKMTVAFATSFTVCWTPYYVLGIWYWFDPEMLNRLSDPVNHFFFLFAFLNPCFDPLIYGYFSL
Muscarinic acetylcholine receptor M1 (Homo sapiens), sequence (P11229 whole entry, looked up): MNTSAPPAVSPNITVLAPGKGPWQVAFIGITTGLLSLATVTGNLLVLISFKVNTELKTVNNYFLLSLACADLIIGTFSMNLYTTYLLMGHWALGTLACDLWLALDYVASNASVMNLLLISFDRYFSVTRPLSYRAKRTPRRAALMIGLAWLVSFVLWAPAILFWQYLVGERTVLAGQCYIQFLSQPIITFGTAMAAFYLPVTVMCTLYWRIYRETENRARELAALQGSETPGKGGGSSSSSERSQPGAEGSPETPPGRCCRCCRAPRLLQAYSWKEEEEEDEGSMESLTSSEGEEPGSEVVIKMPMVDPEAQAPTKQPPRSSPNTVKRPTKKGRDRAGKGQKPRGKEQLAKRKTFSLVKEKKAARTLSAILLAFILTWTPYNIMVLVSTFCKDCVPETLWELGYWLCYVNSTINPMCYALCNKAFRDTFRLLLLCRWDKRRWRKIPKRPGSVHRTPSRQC
5-hydroxytryptamine receptor 2A (Homo sapiens), sequence (P28223 whole entry, looked up): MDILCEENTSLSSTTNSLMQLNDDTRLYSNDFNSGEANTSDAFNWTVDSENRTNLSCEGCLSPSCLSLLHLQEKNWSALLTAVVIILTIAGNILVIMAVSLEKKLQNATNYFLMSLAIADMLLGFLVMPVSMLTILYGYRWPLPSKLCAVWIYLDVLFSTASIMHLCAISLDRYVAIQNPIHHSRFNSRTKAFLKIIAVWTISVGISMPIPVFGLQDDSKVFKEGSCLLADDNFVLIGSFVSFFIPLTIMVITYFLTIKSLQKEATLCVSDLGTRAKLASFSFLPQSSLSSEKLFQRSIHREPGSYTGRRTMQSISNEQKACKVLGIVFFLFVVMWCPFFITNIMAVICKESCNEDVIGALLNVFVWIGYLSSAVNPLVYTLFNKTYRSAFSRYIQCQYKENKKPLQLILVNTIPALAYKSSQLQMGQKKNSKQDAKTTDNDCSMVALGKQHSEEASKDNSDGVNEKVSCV

With `Oc1ccc(C2(c3ccc(O)cc3)c3ccccc3-c3ccccc32)cc1`, the Potency in assay [1] is 30.6 µM (active); in assay [7], 32.4 µM (active); in [8], 45.8 µM (active). Besides, the Potency entry in assay [2], in assay [3], in assay [4], in assay [5], in [6] and in assay [9] was “inactive” in each case. Further, the Potency entry in assay [10], in assay [11], in [12], in [13] and in [14] was “inactive” in each case.

For the compound `CC(C)(C)OO`, the Potency entry in [1], in assay [2], in assay [3], in assay [4], in assay [5] and in assay [6] was “inactive” in each case. Moreover, the Potency result in assay [15], in assay [16], in [9], in [10], in assay [11] and in [12] was “inactive” throughout. The Potency result in [17], in assay [18], in [13] and in assay [14] was “inactive” in each case.

In the case of `c1cncc([C@@H]2CCCCN2)c1`, the Potency entry in [1], in [2], in [3], in assay [4], in assay [5] and in [6] was “inactive” throughout. For the same compound, the Potency entry in assay [7], in assay [8], in assay [9], in assay [10], in assay [11] and in assay [12] was “inactive” in each case. The Potency entry in [17], in assay [18], in assay [13], in assay [14] and in assay [19] was “inactive” in each case.

As to `CC(C)COP(=O)(OCC(C)C)OCC(C)C`, the Potency entry in assay [1], in [2], in [3], in assay [4], in [5] and in assay [6] was “inactive” in each case. Further, the Potency result in [7], in assay [15], in assay [8], in [9], in [10] and in [12] was “inactive” in each case. Besides, the Potency result in assay [17], in assay [13], in assay [14] and in [19] was “inactive” each time.

Consider `CC1CCC(C(C)C)C(OC(=O)c2ccccc2N)C1` (configuration not stated), for which the Potency in assay [1] was 30.2 µM (active); in assay [6], 35.8 µM (active); in assay [7], 35.8 µM (active); in assay [8] it was 31.9 µM (active). The Potency entry in assay [2], in [3], in assay [4], in [5], in assay [15] and in assay [10] was “inactive” each time. Besides, the Potency entry in [12], in [17], in assay [13] and in assay [14] was “inactive” throughout.

Consider `SCc1ccccc1`, for which the Potency entry in [1], in [2], in assay [3], in assay [4], in assay [5] and in assay [6] was “inactive” each time. The Potency result in assay [7], in assay [15], in assay [16], in assay [10], in assay [11] and in assay [12] was “inactive” in each case. Moreover, the Potency entry in [17], in assay [18], in [13] and in assay [19] was “inactive” each time.

As to `CN`, the Potency result in assay [1], in [2], in assay [3], in assay [4], in assay [5] and in [6] was “inactive” throughout. Further, the Potency entry in [7], in [15], in [8], in assay [16], in assay [9] and in assay [10] was “inactive” throughout. The Potency result in assay [12], in assay [17], in assay [18], in [13], in [14] and in assay [19] was “inactive” in each case.

For the compound `CCCCCCC[CH2][Sn]([Cl])([Cl])[CH2]CCCCCCC`, the Potency in [1] is 30.6 µM (active); in assay [3], 48.9 µM (active). The Potency result in assay [2], in [4], in assay [5], in assay [6], in [15] and in [8] was “inactive” throughout. Also, the Potency result in assay [9], in assay [10], in assay [11], in assay [12], in assay [17] and in assay [13] was “inactive” each time. The Potency entry in assay [14] and in [19] was “inactive” in each case.

Source of the values: PubChem BioAssay (Tox21).
